Data from PubChem BioAssay (Tox21).
Unmarked numbers belong to inactive results. Results filed as inconclusive are left out. Where a call stands in place of a potency, no number is given. Calls of active or inactive are those of the source. Calls come from the whole dose curve; as a rule, active = well fitted cell-killing curve with a large enough effect in the repeat runs; inconclusive = weak or mixed curves, or effect the other way; inactive = flat fitted curve, though single readings scatter.
Note: nearly all actives have a fitted effect of over 50% in size.

Assay: qHTS assay to identify small molecule HDAC inhibitors - cell viability counter screen (AID 1259365)
Details: HCT-116 viability, CellTiter-Glo ATP luminescence, 2 h; series mostly up to 92.4 µM
Procedure, shortened: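 Wild-type HCT-116 cells were seeded at 1,500 per well, incubated overnight at 37 C, then exposed to compounds in DMSO for 2hr. Viability was read by CellTiter-Glo luminescence after 30min at room temperature.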
In the case of `S=c1nccc[nH]1`, the Potency is reported as “inactive”.
In the case of `Cc1cc(C(C)(C)C)c(O)c(C)c1Cn1c(=O)n(Cc2c(C)cc(C(C)(C)C)c(O)c2C)c(=O)n(Cc2c(C)cc(C(C)(C)C)c(O)c2C)c1=O`, the Potency is reported as “inactive”.
With `CC(C)CCCCCOC(=O)CCS` the Potency was “inactive”.
In the case of `OC[C@@H](O)[C@@H](O)CO`, the Potency is reported as “inactive”.
For `c1ccc(SSc2ccccc2)cc1`, the Potency was “inactive”.
In the case of `O=S(=O)(O)c1ccccc1/C=C/c1ccc(-c2ccc(/C=C/c3ccccc3S(=O)(=O)O)cc2)cc1`, the Potency is reported as “inactive”.
For `CCCCCc1ccc(Cl)cc1`, the Potency was “inactive”.
With `CCCC(=O)OCOC(=O)C1=C(C)NC(C)=C(C(=O)OC)C1c1cccc(Cl)c1Cl` (configuration not stated) the Potency was “inactive”.
In the case of `CCN(CCN)c1cccc(C)c1`, the Potency is reported as “inactive”.
With `[Cu+]` the Potency was “inactive”.
For `CC1(C)CC(O)CC(C)(C)N1`, the Potency was “inactive”.
In the case of `O=C(O)O`, the activity change, negative = cytotoxicity is reported as -4.12% [at 8.39 µM].
For `C=CC(=O)OCCOC(=O)C=C`, the Potency was “inactive”.
For `Fc1ccc(C(c2ccc(F)cc2)N2CCNCC2)cc1`, the Potency was “inactive”.
In the case of `O=C(Oc1ccccc1)Oc1ccccc1`, the Potency is reported as “inactive”.
In the case of `CC(C)(C)c1csc(-c2cc3cc(OCc4ccccc4CC(=O)O)ccc3o2)n1`, the Potency is reported as “inactive”.
For `CCCCOC(=O)CO`, the Potency was “inactive”.
For `C1CCC(SSC2CCCCC2)CC1`, the Potency was “inactive”.
With `COC(=O)c1ccccc1OC` the Potency was “inactive”.
In the case of `Cc1c(C)c([N+](=O)[O-])c(C(C)(C)C)c([N+](=O)[O-])c1C`, the Potency is reported as “inactive”.
With `CCn1c2ccccc2c2cc([N+](=O)[O-])ccc21` the Potency was “inactive”.
With `CCCCN(CCCC)CC(O)c1cc(Cl)cc2c1-c1ccc(Cl)cc1/C2=C/c1ccc(Cl)cc1` (configuration not stated) the Potency was “inactive”.
In the case of `O=C(O)c1cccc(C(F)(F)F)c1`, the Potency is reported as “inactive”.
For `C[Si](Cl)(c1ccccc1)c1ccccc1`, the Potency was “inactive”.

Assay: qHTS assay to identify small molecule agonists of the sonic hedgehog signaling (Shh) pathway - cell viability counter screen (AID 1259366); note: potency is the fitted concentration of half-maximal effect
Details: NIH/3T3 Gli1-Luc viability, CellTiter-Fluor, 24 h; series mostly up to 92.4 µM
Procedure, shortened: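 NIH/3T3-derived 3T3 Gli1-Luc cells (stable Gli1-responsive firefly luciferase reporter) were seeded, rested 4 hr at 37 C/5% CO2, then exposed to compounds in DMSO for 24 hr; viability was read by CellTiter-Fluor fluorescence in the same wells.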
In the case of `CCc1ccc(Br)cc1`, the Potency is reported as “inactive”.
In the case of `O=C(O)Cc1ccc2c(c1)C(=O)c1ccccc1CO2`, the Potency is reported as “inactive”.
With `CC(C)CCCCCOC(=O)CCS` the Potency was “inactive”.
For `OC[C@@H](O)[C@@H](O)CO`, the Potency was “inactive”.
In the case of `CC1=CCC(=C(C)C)CC1`, the Potency is reported as “inactive”.
For `CCN(CCN)c1cccc(C)c1`, the Potency was “inactive”.
In the case of `Clc1nnc(Cl)c2ccccc12`, the Potency is reported as “inactive”.
With `[Cu+]` the Potency was “inactive”.
In the case of `CC1(C)CC(O)CC(C)(C)N1`, the Potency is reported as “inactive”.
`O=C(O)O` showed a viability change, negative = cytotoxic of 1.19% [at 8.39 µM].
With `COc1cc(C)ccc1O` the Potency was “inactive”.
With `C=CC(C)(CCC=C(C)C)OC=O` (configuration not stated) the Potency was “inactive”.
With `C=CC(=O)OCCOC(=O)C=C` the Potency was “inactive”.
For `O=C(Oc1ccccc1)Oc1ccccc1`, the Potency was “inactive”.
For `c1cnccn1`, the Potency was “inactive”.
In the case of `CCCCOC(=O)CO`, the Potency is reported as “inactive”.
In the case of `[Cl][Pt-2]([Cl])([Cl])[Cl]`, the Potency is reported as “inactive”.
With `O=C(Nc1ccc2c(O)c(N=Nc3ccc(N=Nc4ccc(S(=O)(=O)O)cc4)cc3)c(S(=O)(=O)O)cc2c1)c1ccccc1` the Potency was 10.9 µM (active).
In the case of `CC(C)(C)C1CCC(=O)CC1`, the Potency is reported as “inactive”.
With `Cc1c(C)c([N+](=O)[O-])c(C(C)(C)C)c([N+](=O)[O-])c1C` the Potency was “inactive”.
With `CCO[Si](OCC)(OCC)OCC` the Potency was “inactive”.
With `CCCCN(CCCC)CC(O)c1cc(Cl)cc2c1-c1ccc(Cl)cc1/C2=C/c1ccc(Cl)cc1` (configuration not stated) the Potency was 26.6 µM (active).
With `C[Si](Cl)(c1ccccc1)c1ccccc1` the Potency was “inactive”.
